Among all 340,000 compounds or so, about 3,300 (0.97%) were called active.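 Rule for the calls: active = inhibition above the mean over all tested compounds plus 3 SD (cut at about 30% in these data); inactive = the rest.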 Only a selection was taken, and actives are over-represented in it overall.
What follows are molecules tested against Platelet-activating factor acetylhydrolase 2, cytoplasmic (Homo sapiens) (UniProt Q99487) (assay: PAFAH2 enzyme inhibitors, primary screen, biochemical, fluorescence polarization, human (AID 492956;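 note: inhibitors block probe labeling of enzyme so polarization drops; 0% = enzyme with DMSO and 100% = wells lacking PAFAH2 protein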)). Settings: recombinant PAFAH2, FP-rhodamine activity probe, at 3.39 µM, active compounds read high.

Row | Compound | inhibition
1 | COc1cc(C(C)=O)ccc1OC(=O)CN1C(=O)c2ccccc2C1=O | 1.95% (inactive)
2 | COc1ccc(OC)c(/C=C/C(=O)OCC(=O)Nc2ccc3c(c2)OCCO3)c1 | 43.7% (active)
3 | CC(C)COC(=O)n1c(=O)oc2ccc(S(=O)(=O)N3CCCCC3)cc21 | 67.9% (active)
4 | COc1ccc(C(=O)OCC(=O)Nc2ccc3[nH]c(=O)[nH]c3c2)c(OC)c1OC | 2.25% (inactive)
5 | O=C(OCC(=O)N1CCN(c2ccccc2)CC1)c1ccc([N+](=O)[O-])s1 | 35.3% (active)
6 | CC(N=Cc1nc(-c2ccccc2)oc1O)c1ccccc1 (centres undefined) | 21% (inactive)
7 | COc1cc(NC(=S)NCCSc2ccc(C)cc2)cc(OC)c1 | 5.74% (inactive)
8 | CC(=O)Nc1ccc(SC[C@H](Cc2ccccc2)N2CC[C@@H](C)CCC2=O)cc1 | 1.61% (inactive)
9 | COc1ccc(/C=N/N(C)C2=NS(=O)(=O)c3ccccc32)cc1OC | 31.8% (active)
10 | CC(=O)Nc1cccc(C(=O)OCC(=O)NCc2cc(C)c(O)c(C)c2)c1 | 7.09% (inactive)
11 | CCOc1ccc(OCC)c(NC(=O)C(NS(=O)(=O)c2ccc3c(c2)oc(=O)n3C)C(C)C)c1 (centres undefined) | -6.23% (inactive)
12 | Cc1cc(C(=O)COc2ccccc2Cl)c(C)n1C1CC1 | 0.58% (inactive)
13 | CC(NC(=O)c1ccccc1)C(=O)OCC(=O)Nc1cccc(S(=O)(=O)N2CCCC2)c1 (centres undefined) | 7.86% (inactive)
14 | O=C1CCc2cc(S(=O)(=O)N3CCC(C(=O)NCc4ccccc4Cl)CC3)ccc2N1 | 7.4% (inactive)
15 | CCCCNC(=O)N(O)C1N(/N=C/c2ccccc2O)C(=S)SC1(C)C (centres undefined) | 12% (inactive)
16 | CCCc1cc(=O)n2[nH]c(SCc3ccccc3)nc2n1 | 58.2% (active)
17 | CCN(CC)c1ccc(C(=O)OCC(=O)c2ccco2)cc1 | 35.1% (active)
18 | Cc1cc(=O)oc2c3c(cc(OCC(=O)NCc4ccccn4)c12)OC(C)(C)CC3 | 14.1% (inactive)
19 | Cc1ccc(F)cc1S(=O)(=O)Nc1cccc(C(=O)N2CCCC(C(N)=O)C2)c1 (centres undefined) | 45.3% (active)
20 | COc1ccc(NC(=O)CS(=O)(=O)c2ccccc2)cc1 | -6.64% (inactive)
21 | O=C(COC(=O)c1cccc(Cl)c1)Nc1ccc2[nH]c(=O)[nH]c2c1 | -4.35% (inactive)
22 | O=C(COC(=O)/C=C/c1cccc(Cl)c1)NCCc1ccccc1 | 20.5% (inactive)
23 | COc1ccc(CCNC(=O)COC(=O)C2CCCCC2)cc1 | 7.99% (inactive)
24 | Cc1ccc(S(=O)(=O)N(C)CC(=O)OCC(=O)Nc2ccccc2)cc1 | 0.35% (inactive)
25 | Cc1nnsc1C(=O)NCc1c(F)cccc1Cl | 2.19% (inactive)

Row | Compound | inhibition
26 | CCc1ccc2oc(-c3ccc(N)cc3)nc2c1 | 8.24% (inactive)
27 | COC(=O)c1cc(NC(=O)Cc2ccccc2[N+](=O)[O-])ccc1Cl | 0.54% (inactive)
28 | O=[N+]([O-])c1cccc(/C([O-])=C(/C(=S)Nc2ccccc2F)[n+]2ccccc2)c1 | -4.94% (inactive)
29 | O=c1oc2ccccc2c(NC2CCCCC2)c1NS(=O)(=O)c1ccc(Cl)cc1 | 5.54% (inactive)
30 | CN(C)S(=O)(=O)c1ccc(NC(=O)COC(=O)Cn2[nH]c(=O)c3ccccc3c2=O)cc1 | 1.37% (inactive)
31 | N#Cc1nc(COc2ccc(Cl)cc2)oc1N1CCCC1 | -5.85% (inactive)
32 | COc1cccc(CNC(=O)C2CCN(S(=O)(=O)c3cccc4cccnc34)CC2)c1 | -7.61% (inactive)
33 | Cc1ccc(NC(=O)C2CC2)cc1S(=O)(=O)N1CCOCC1 | -3.1% (inactive)
34 | O=C(Nc1ccc(F)cc1)c1cccnc1N1CCOCC1 | -2.86% (inactive)
35 | COc1cc2c(cc1O)C(SC)=NC(C)(C)C2 | 4.6% (inactive)
36 | Cc1c2cnn(CC(=O)NCCCN3CC(C)CC(C)C3)c(=O)c2c(C)n1Cc1ccc(Cl)cc1 (centres undefined) | 5.22% (inactive)
37 | COc1ccc(NC(=O)COC(=O)c2ccc(NS(=O)(=O)/C=C/c3ccccc3)cc2)cc1 | 75.8% (active)
38 | Cc1ccc(/C=N/NC(=O)Cn2ccc(C(F)(F)F)n2)o1 | -1.08% (inactive)
39 | O=C(O)CSc1nccc2ccccc12 | 2.03% (inactive)
40 | FC(F)Oc1ccccc1C1CC(c2ccc(Br)s2)Nc2ncnn21 (centres undefined) | 4.45% (inactive)
41 | C/C(=N\NC(=O)CNc1cccc2ccccc12)c1ccc(Br)s1 | 9.68% (inactive)
42 | S=C(NCc1ccco1)NCc1ccccc1Cl | 2.25% (inactive)
43 | O=S1(=O)C=C(SCCN2CCCC2)c2ccccc21 | 6.55% (inactive)
44 | COc1cc(/C=C/C(=O)OCC(=O)NC2CC2)cc(OC)c1OC | 9.4% (inactive)
45 | COc1cccc(NC(=O)COC(=O)CCOc2ccccc2OC)c1 | 3.71% (inactive)
46 | CC(=O)Nc1ccc(NC(=O)C(C)OC(=O)c2ccccc2C(=O)c2ccc(Cl)c([N+](=O)[O-])c2)cc1 (centres undefined) | -5.1% (inactive)
47 | CCOc1ccc2c(c1)cc(CN(C(=O)CC)C1CCCCC1)c1nnnn12 | 9.13% (inactive)
48 | CCCc1cc(=O)n2[nH]c(C)c(-c3ccc(Cl)cc3)c2n1 | 4.35% (inactive)
49 | Cc1cc(C(=O)OCC(=O)Nc2ccc(F)c(F)c2)c(C)o1 | 81.8% (active)

— PubChem BioAssay AID492956 (The Scripps Research Institute Molecular Screening Center, 2010)
